Results filed as inconclusive are left out. Activity calls are given as the source filed them. The call rests on the fitted dose curve; in most records, active means well fitted inhibition curve with a large enough effect; inconclusive means small, poorly fitted or top-dose-only effect; inactive means flat fitted curve, though single readings scatter. Peptide text beside a SMILES is read from it.

Experimental findings from PubChem BioAssay (NCATS) are described below.

Test [1] is described as follows: qHTS for identification of novel therapeutic agents for treatment of microphthalmiaassociated transcription factor (MiT) renal cell carcinoma (RCC) (AID 1963991). The conditions noted are these: CellTiter-Glo, 48 h, stronger effect = lower value. A digest of the protocol: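 Three TFE3-fusion RCC cell lines (UOK109, UOK124, UOK145), 500 cells/well, were exposed to the 1912-compound MIPE 4.0 library for 48 hours at 37 C. Viability was read by CellTiter-Glo luminescence, normalised to DMSO (100%) and empty wells (0%), with 11-concentration curve fits.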

The nature of test [2]: qHTS profiling for inhibitors of Plasmodium falciparum proliferation (AID 504749).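 Further: 0% = DMSO vehicle and full inhibition = artemisinin control; nearly all actives have a fitted effect of over 60% in size.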 The conditions noted are these: P. falciparum in erythrocytes, SYBR Green DNA, 72 h, at 28.7 µM (top of the series). A digest of the protocol:
(§1)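 Three-day growth assay of blood-stage parasites in erythrocytes (0.3% parasitemia, 2.5% hematocrit) at 37 C, 5% CO2, quantified by SYBR Green DNA staining after overnight detergent lysis.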

The test system of the next test is 3D7. The test is described as above. The conditions noted are these: P. falciparum in erythrocytes, SYBR Green DNA, 72 h; series mostly up to 28.7 µM. In a few lines: as §1
Another test deals with AA1029. Described as above. Particulars: P. falciparum in erythrocytes, SYBR Green DNA, 72 h; series mostly up to 28.7 µM. A digest of the protocol: as §1
A further test relates to AS120. The description is as above. Particulars: P. falciparum in erythrocytes, SYBR Green DNA, 72 h; series mostly up to 28.7 µM. A digest of the protocol: as §1
Another test relates to ATS189. Described as above. The conditions noted are these: P. falciparum in erythrocytes, SYBR Green DNA, 72 h; series mostly up to 28.7 µM. In a few lines: as §1
The next test has as its system ATS95. The test is described as above. The conditions noted are these: P. falciparum in erythrocytes, SYBR Green DNA, 72 h; series mostly up to 28.7 µM. A digest of the protocol:
as §1

In another test the test system is C2A. Described as above. Particulars: P. falciparum in erythrocytes, SYBR Green DNA, 72 h; series mostly up to 28.7 µM. A digest of the protocol: as §1
The test system of a further test is CP185. Described as above. The conditions noted are these: P. falciparum in erythrocytes, SYBR Green DNA, 72 h; series mostly up to 28.7 µM. In a few lines:
as §1

In another test the test system is CP192. The description is as above. Particulars: P. falciparum in erythrocytes, SYBR Green DNA, 72 h; series mostly up to 28.7 µM. In a few lines: as §1
The next test concerns CP201. Described as above. Particulars: P. falciparum in erythrocytes, SYBR Green DNA, 72 h; series mostly up to 28.7 µM. A digest of the protocol:
as §1

The test system of the next test is CP203. The description is as above. The conditions noted are these: P. falciparum in erythrocytes, SYBR Green DNA, 72 h; series mostly up to 28.7 µM. In a few lines: as §1
The subject of a further test is CP211. The test is described as above. Particulars: P. falciparum in erythrocytes, SYBR Green DNA, 72 h; series mostly up to 28.7 µM. In a few lines: as §1
Another test concerns CP215. The test is described as above. Particulars: P. falciparum in erythrocytes, SYBR Green DNA, 72 h; series mostly up to 28.7 µM. A digest of the protocol:
as §1

For another test, the system named is CP217. The description is as above. Particulars: P. falciparum in erythrocytes, SYBR Green DNA, 72 h; series mostly up to 28.7 µM. A digest of the protocol: as §1
A further test concerns CP238. The test is described as above. Particulars: P. falciparum in erythrocytes, SYBR Green DNA, 72 h; series mostly up to 28.7 µM. A digest of the protocol: as §1
Another test concerns 7G8. The test is described as above. The conditions noted are these: P. falciparum in erythrocytes, SYBR Green DNA, 72 h; series mostly up to 28.7 µM. In a few lines:
as §1

The next test relates to CP191. The description is as above. The conditions noted are these: P. falciparum in erythrocytes, SYBR Green DNA, 72 h; series mostly up to 28.7 µM. A digest of the protocol:
as §1

The next test relates to CP194. Described as above. Particulars: P. falciparum in erythrocytes, SYBR Green DNA, 72 h; series mostly up to 28.7 µM. A digest of the protocol: as §1
The subject of the next test is CP237. The test is described as above. The conditions noted are these: P. falciparum in erythrocytes, SYBR Green DNA, 72 h; series mostly up to 28.7 µM. A digest of the protocol:
as §1

Setting [3] is: TFE3-RCC UOK109 viability, measured here: UOK109 Z-AUC.
Setting [4] is: TFE3-RCC viability, measured here: UOK124 Z-AUC.
Where [5] appears, read: TFE3-RCC viability, measured here: UOK145 Z-AUC.

In the case of `COCCCOc1ccnc(CS(=O)c2nc3ccccc3[nH]2)c1C` (centres undefined), the z-score was 0.673 in [1] (setting [3]), 0.741 in [1] (setting [4]) and 0.739 in [1] (setting [5]). Also, the activity, negative = inhibition in [2] (parasite line A) was -29% (inactive); in [2] (parasite line B), -20.3% (inactive). The Potency result with 3D7, with AA1029, in the test with AS120, in the test on ATS189, in the test on ATS95 and in the test with C2A was “inactive” throughout. The Potency entry with CP185, in the test on CP192, with CP201, in the test with CP203, in the test on CP211 and in the test on CP215 was “inactive” in each case. The Potency result with CP217 and in the test on CP238 was “inactive” in each case.
As for `C[Se]CCC(N)C(=O)O` (centres undefined), the z-score amounted to 1.47 in [1] (setting [3]), 0.35 in test [1] (setting [4]) and 0.0936 in test [1] (setting [5]). In addition, the activity, negative = inhibition was 6.19% (inactive) in test [2] (parasite line A) and -13.4% (inactive) in test [2] (parasite line B). Also, the Potency entry in the test on 3D7, in the test on 7G8, in the test on AA1029, in the test with AS120, with ATS189 and in the test with ATS95 was “inactive” in each case. Further, the Potency entry in the test on C2A, with CP185, in the test on CP191, with CP192, with CP194 and in the test with CP201 was “inactive” each time. Also, the Potency entry in the test on CP203, with CP211, in the test with CP217, in the test on CP237 and in the test with CP238 was “inactive” each time.
Regarding `CC(C)[C@H](N)C(=O)OCCOCn1cnc2c(=O)[nH]c(N)nc21`, the values for the z-score in test [1] (setting [3]), in test [1] (setting [4]) and in test [1] (setting [5]) were 0.0968, 0.361 and 0.522, respectively. Also, the results for the activity, negative = inhibition in [2] (parasite line A) and in [2] (parasite line B) were -1.13% (inactive) and 7.31% (inactive), respectively. The Potency entry in the test on 3D7, in the test on AA1029, in the test with AS120, in the test on ATS189, in the test on ATS95 and in the test on C2A was “inactive” each time. Moreover, the Potency result with CP185, in the test with CP191, with CP192, in the test on CP194, in the test on CP201 and with CP203 was “inactive” each time. The Potency entry in the test on CP211, with CP215, in the test with CP217, in the test on CP237 and in the test with CP238 was “inactive” throughout.
On to `CNC[C@@H](O)[C@@H](O)[C@H](O)[C@H](O)CO`, for which the z-score in test [1] (setting [3]) was found to be 1.02; in test [1] (setting [4]), 0.532; in [1] (setting [5]) it was 0.899. Besides, the activity, negative = inhibition in [2] (parasite line A) was 7.09% (inactive); in test [2] (parasite line B) it was 5.8% (inactive). The Potency entry in the test with 3D7, in the test on 7G8, in the test on AA1029, in the test on AS120, in the test with ATS189 and in the test with ATS95 was “inactive” throughout. Further, the Potency result with C2A, with CP185, in the test with CP191, in the test on CP192, in the test with CP194 and with CP201 was “inactive” in each case. In addition, the Potency result in the test with CP203, with CP211, with CP215, with CP217, with CP237 and in the test on CP238 was “inactive” in each case.
Consider `COC(=O)[C@H](Cc1ccccc1)NC(=O)[C@@H](N)CC(=O)O` (H-Asp-Phe-OMe), for which the z-score in [1] (setting [3]) is 0.591; in [1] (setting [4]), 0.672; in test [1] (setting [5]), 0.618. Also, the activity, negative = inhibition in test [2] (parasite line A) is 5.55% (inactive); in test [2] (parasite line B), 9.71% (inactive). Also, the Potency entry in the test on 3D7, in the test on 7G8, in the test on AA1029, in the test on AS120, in the test with ATS189 and with ATS95 was “inactive” throughout. Moreover, the Potency result in the test with C2A, in the test on CP185, with CP191, in the test on CP192, in the test with CP194 and with CP201 was “inactive” throughout. The Potency entry in the test on CP203, in the test with CP211, in the test with CP215, with CP217, in the test with CP237 and in the test with CP238 was “inactive” in each case.
